Growth data for nine molecules are collected here from PubChem BioAssay (NCI).

Common to all, as to assay: NCI-60 one-dose screen, 48 h (100 = growth as untreated, 0 = no growth, -100 = all killed)
Common to all, as to conditions: 10 µM unless noted

Test [1] relates to SR leukemia.
In test [2] the test system is RPMI-8226 leukemia.
Test [3] has as its system OVCAR-8 ovarian.
Test [4] concerns OVCAR-5 ovarian.
The subject of test [5] is OVCAR-4 ovarian.
Test [6] deals with SK-OV-3 ovarian.
In test [7] the test system is OVCAR-3 ovarian.
The test system of test [8] is HS 578T breast.
Test [9] relates to NCI/ADR-RES ovarian.
Test [10] relates to T-47D breast.
Test [11] deals with BT-549 breast.
Test [12] has as its system MDA-MB-435 melanoma.
The subject of test [13] is SW-620 colon.
The subject of test [14] is MCF7 breast.
Test [15] has as its system HCT-116 colon.
Test [16] concerns HCC-2998 colon.
Test [17] deals with IGROV1 ovarian.
Test [18] relates to KM12 colon.

This is part of a sample that, as a whole, favours compounds with a hit. Of some 83,000 tested, about 20% had one in any assay.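 Cell lines were cultured in 96-well plates, exposed to a single compound concentration, and assessed for percent growth 48 hours later.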 Unmarked numbers belong to inactive results. The source made the active and inactive calls. The calls were made as follows: active = growth percent below 10; inactive = the rest.

As to `CCCCCCCCCCCCCCCCNCCC[C@@H](C)[C@H]1CC[C@H]2[C@@H]3[C@H](OCCCN)C[C@@H]4C[C@H](OCCCN)CC[C@]4(C)[C@H]3C[C@H](OCCCN)[C@]12C`, the growth is 2.63% (active) in [1]; -15.4% (active) in [2]; -48.9% (active) in [3]; -3.67% (active) in test [4]; -37.1% (active) in [5]; -45.7% (active) in test [6]. Also, the growth was -10.5% (active) in test [7]; -34% (active) in test [8]; -60.6% (active) in test [9]; -20.9% (active) in test [10]; -26% (active) in [11]; -28.3% (active) in test [12]. Also, the growth in test [13] is -25.3% (active); in test [14], -44.3% (active); in test [15] it was -16.6% (active); in [16] it was -32.4% (active).

On to `O=C(CN1CCOCC1)Nc1ccc(Cn2nnc3c2C(=O)c2nnn(Cc4ccc(NC(=O)CN5CCOCC5)cc4)c2C3=O)cc1`, for which the growth in [1] was -21.3% (active); in [2] it was -18.9% (active); in test [3], -58.3% (active); in [4], -21.9% (active); in test [5], -93.4% (active); in test [6], 0.088% (active). The growth in test [17] was -41.4% (active); in [8], 11.6%; in [9], 103%; in test [10], -26.5% (active); in test [11], -95.6% (active); in test [12] it was -77.1% (active). In addition, the growth in test [13] was 4.23% (active); in test [14] it was -62% (active); in test [15] it was -75.1% (active); in test [16], -42% (active); in test [18] it was 6.44% (active).

For `Cc1cc(=O)oc2cc(Oc3nc(-c4ccc(Cl)cc4)cn4c(-c5ccc(Cl)cc5)cnc34)ccc12`, the growth in test [1] was 50.9%; in [2] it was 93.7%; in [3] it was 92.5%; in [4] it was 94.6%; in test [5], 85.6%; in [6], 103%. For the same molecule, the growth in test [17] was 97.6%; in test [8] it was 87.8%; in test [9], 78.8%; in [10], 104%; in test [11], 89.4%; in test [12] it was 75.5%. Also, the growth in test [13] was 66.7%; in [14] it was 73.1%; in test [15], 92.1%; in [16] it was 106%; in [18] it was 81.2%.

On to `CCN(CC)CCCNc1cccc2c(SCc3ccccc3)ccnc12`, for which the growth in test [1] was -27.9% (active); in test [2], -39.7% (active); in test [3], 89.9%; in [4] it was 107%; in [5], 104%; in test [6], 97.8%. For the same molecule, the growth in [17] is -40.3% (active); in test [7], 36.8%; in test [9] it was 42%; in test [10] it was 103%; in test [11] it was 74.8%; in test [12], -27.9% (active). The growth in [13] was 55%; in test [14] it was 98.6%; in test [15], 75%; in [16] it was 25.4%; in [18], 34%.

On to `Nc1ccc(N2CCOCC2)cc1`, for which the growth in [1] is 110%; in test [2], 112%; in test [3], 105%; in test [4], 91.7%; in test [5] it was 92.8%; in test [6], 104%. Further, the growth in test [17] is 105%; in [7] it was 99.7%; in [8], 125%; in test [9] it was 85.6%; in test [11] it was 82.1%; in test [13], 111%. The growth was 88.8% in test [14], 98% in [15], 96.9% in [16] and 115% in test [18].

Turning to `O=C1C=CC(=O)N1c1ccc(Cc2ccc(N3C(=O)C=CC3=O)cc2)cc1`, the growth in test [1] was 92.6%; in [2], 81.6%; in test [3], 103%; in test [4] it was 86.4%; in test [5] it was 201%; in [6], 101%. The growth in test [7] is 125%; in test [8], 94.7%; in test [9] it was 99.4%; in test [10], 89.8%; in test [11] it was 95.8%; in [12] it was 104%. In addition, the growth in test [13] is 110%; in test [14] it was 89.5%; in test [15], 89%; in [16], 102%; in test [18] it was 100%.

With `Cc1ccc(C2CC3c4ccccc4C2C2CCCCN32)cc1` (stereo not given), the growth in test [1] was 106%; in [2], 60.1%; in [3] it was 109%; in [4] it was 96.2%; in [5], 82.6%; in test [6], 91.7%. In addition, the growth in test [7] is 67.7%; in [8] it was 93.3%; in test [9], 94.1%; in test [10] it was 83.6%; in [11], 57.4%; in [12], 97.8%. In addition, the growth is 106% in [13], 95.7% in test [14], 95.1% in test [15] and 93.1% in test [16].

Turning to `Cn1cc(-c2nc(-c3c[nH]c4ccccc34)cs2)c2cccnc21`, the growth in test [1] was 23%; in test [2], 14.4%; in test [3], 37.9%; in [4] it was 54.4%; in test [5], 45.5%; in [6], 38.7%. Moreover, the growth in [17] is 44.5%; in test [8], 38.6%; in [9] it was 20.4%; in test [10], 0.223% (active); in [11], 7.05% (active); in test [12] it was 1.86% (active). Further, the growth in test [13] was 32%; in test [14], 14.7%; in test [15], 26.3%; in [16] it was 54.7%; in [18], 27.4%.

`CN(C)c1ccc(/C=C(\C#N)c2nc3ccccc3s2)cc1`: the growth in [1] is 87.5%; in [2] it was 111%; in test [3], 99.5%; in [4], 109%; in [5], 90.9%; in test [6] it was 111%. Further, the growth in [17] is 103%; in test [8] it was 104%; in test [9], 107%; in [10], 89.4%; in [11] it was 72.9%; in test [12], 89.1%. In addition, the growth in test [13] was 112%; in [14], 89%; in test [15], 96.8%; in test [16], 106%; in test [18], 108%.
